The structures appear in SMILES notation. The whole screen tested about 48,000 compounds, of which about 13,000 (27%) showed an effect of 50% or more. The list shows a part of the results.

In the test the test system is Wolbachia pipientis. The test is described as follows: Anti-Wolbachia Cell-Based Screen. It counts as functional. Set-up: scale not given: in the data most compounds retested in dose-response had high values. Particulars: 5 µM.
`NC(=O)Nc1cccc(C(=O)N(Cc2ccc(F)cc2)C2CC2)c1`: the “Percent Effect” value came out at -11.54%.
With `Cc1csc(NC(=O)C2CCN(Cc3cccc4c3OCCO4)CC2)n1` the figure was 93.8%.
To `CCO[C@H]1CO[C@@]2(CCCN(C(=O)c3ccc(OC)c(F)c3)C2)C1` belongs -0.1252%.
With `CC(OCC1CC1)C(=O)NCc1ccc(Cn2ccnc2)cc1` (configuration not stated) the figure was -1.593%; with `Cc1cc(C)cc(C(C)NC(=O)c2ccc(CS(C)(=O)=O)o2)c1` (configuration not stated), -2.298%.
In the case of `CN(C)C(=O)COCc1cncc2c1CCN(Cc1nccn1C)C2`, the “Percent Effect” value is reported as -3.709%.
With `Cc1nc(CCNc2nc(N(C)C)nc3c2CCCC3)cc(=O)[nH]1` the figure was 13.62%; with `COc1ccc(-c2noc([C@@H]3C[C@@H](O)CN3C3CCN(C)CC3)n2)cc1`, -10.46%; with `CC1Cc2ccccc2N1Cc1occc1C(=O)OCC(N)=O` (configuration not stated), -8.495%.
On to `COC(=O)c1cccc(S(=O)(=O)NC(=O)CC2CCCC2)c1`, for which the “Percent Effect” value is recorded as 1.549%.
With `Cc1nc(C2CCN(C(=O)CO)CC2)cc(N2CCOCC2)n1` the figure was 8.233%; with `O=C(c1cnns1)N1CCN(c2ccc(F)cc2Cl)CC1`, -2.521%.
As for `O=C(N1CCOCC1CO)C1(c2cccs2)CCCC1` (configuration not stated), the “Percent Effect” value is 1.205%.
`COC(=O)N1CCCC(C(=O)NCc2cc3cccc(OC)c3o2)C1` (configuration not stated): the “Percent Effect” value was -3.243%.
Turning to `CCc1nsc(NC2CCCn3nc(CC)nc32)n1` (configuration not stated), the “Percent Effect” value is 0.3299%.
As to `O=C1[C@@H]2CN(Cc3cc4ccccc4o3)C[C@]2(C(=O)O)CN1CC1CC1`, the “Percent Effect” value turned out to be -11.55%.
With `COCCNC(=O)c1cc(C)nc(C2CCN(C)CC2)n1`, the “Percent Effect” value turned out to be 102.6%.
In the case of `N#Cc1ccc(CN2C[C@@H]3OCC(=O)N[C@@H]3C2)cc1`, the “Percent Effect” value is given as -14.55%.
With `CNC(=O)N1CC[C@@H]2CN(Cc3ccccc3)S(=O)(=O)[C@@H]2CC1` the figure was 102%.
With `CN(CCCOc1ccccc1)Cc1nccn1C`, the “Percent Effect” value is -7.331%.
With `COC1CCCN(Cc2cc(O)c3cc(C)cc(C)c3n2)C1` (configuration not stated) the figure was -4.558%; with `Cc1csc(N2CCN(C(=O)Cc3ccc(C)s3)CC2)n1`, 9.508%.
To `CN(CC(=O)N(C)C1CCCCC1)Cc1nc2ccccc2c(=O)[nH]1` belongs -1.325%; to `O=C(c1ccc(Cl)s1)N1CC(c2nc(-c3ccc[nH]c3=O)no2)C1`, -1.237%; to `CCCc1nc(N(C)CCc2noc(C(C)C)n2)c2cnn(C)c2n1`, 13.53%.
`Cc1cc(N2CCCC(c3[nH]ncc3Cc3ccccc3)C2)nc(N)n1` (configuration not stated): the “Percent Effect” value is recorded as 51.86%.
To `COc1ccc(-n2nnc(C(=O)NC(C)C)c2C2CC2)cc1` belongs 16.07%; to `COCC(=O)NCCn1ccc2c(OC)cccc21`, -0.7831%.
On to `CCCNC(=O)CNc1cc(C#N)ccc1OCC`, for which the “Percent Effect” value is reported as -1.533%.
To `CC(=O)NC(=O)C1(CCCc2ccncc2)CCN1` (configuration not stated) belongs 96.13%.
In the case of `CC(C)Nc1nc2c(c(N(C)C)n1)CCN(Cc1nccn1C)CC2.O=C(O)C(F)(F)F`, the “Percent Effect” value is listed as -14.43%.
With `Cc1nn(C)c(Cl)c1C1CCCN1C(=O)c1ccnn1C` (configuration not stated) the figure was 108%; with `COCC1CN(Cc2ccc(C)o2)Cc2nnn(CC3CC3)c21.O=C(O)C(F)(F)F` (configuration not stated), -2.139%.
`CCCn1cc(C(=O)NC(CC(=O)O)c2ccco2)c(C)n1` (configuration not stated): the “Percent Effect” value is recorded as -1.122%.
For `O=C(CCc1ccsc1)N1CCC(n2cc(CO)nn2)CC1`, the “Percent Effect” value is recorded as -0.2022%.
With `COCC(=O)NCc1cc(=O)n2c(n1)CN(Cc1ccncc1)CCC2` the figure was 99.24%; with `CC(=O)NC1Cc2ccc(S(=O)(=O)NCCNc3ccccn3)cc2C1` (configuration not stated), 74.28%.
To `CCCC1CCCN(Cc2csc(-c3cnn(C)c3)n2)CC1` (configuration not stated) belongs -16.04%; to `COc1ccc(OCC(=O)NS(=O)(=O)c2cc(C)ccc2C)cc1`, 6.123%; to `CCc1cccc(OCCn2cccc(C#N)c2=O)c1`, -12.24%.
For the compound `Cc1ccccc1CCC(=O)N1CCc2ncnc(NCCO)c2CC1`, the “Percent Effect” value is listed as -0.3127%.
To `CN(C)S(=O)(=O)N1CCN(c2ccnc(N3CCCCC3)n2)CC1` belongs 2.063%; to `CCS(=O)(=O)N1CCCC(c2nccn2Cc2ccccn2)C1` (configuration not stated), -4.348%; to `Cn1cc(CN2CC[C@@H](NS(C)(=O)=O)[C@@H]2Cc2cccnc2)cn1.O=C(O)C(F)(F)F.O=C(O)C(F)(F)F`, 0.0713%.
With `Cc1cc(N2CCC(n3cc(CN4CCNCC4)nn3)CC2)ccn1` the figure was -4.274%.
To `CCN1CCO[C@@H]2CN(C(=O)c3cocn3)C[C@@H]2C1.O=C(O)C(F)(F)F` belongs -9.016%; to `CC(C)C(NC(N)=O)C(=O)N1CCN(c2ccccc2Cl)C(=O)C1` (configuration not stated), 3.196%.
Take `CN1CCN(S(=O)(=O)c2cccc(S(=O)(=O)C3CCS(=O)(=O)C3)c2)CC1` (configuration not stated): the “Percent Effect” value came out at 83.09%.
With `O=C(NCc1cc[nH]n1)NCC(c1ccccc1Cl)N1CCCC1` (configuration not stated) the figure was 3.552%.
`CSCCC(C)(O)CNC(=O)Nc1ccccc1C` (configuration not stated): the “Percent Effect” value is on record as 6.778%.
With `CC(O)C1CCN(C(=O)CCOc2ccccc2F)CC1` (configuration not stated) the figure was 86.99%; with `Cc1cc(C)n(CC2CCCN2C(=O)CCc2cscn2)n1` (configuration not stated), -3.871%; with `Cc1cc(C)c(CNc2cnn(CC(O)CN(C)C)c2)c(C)c1` (configuration not stated), 97.23%.
To `Cc1noc(C)c1CN1CCOC2(CCCN(c3ncccn3)C2)C1.O=C(O)C(F)(F)F` (configuration not stated) belongs 2.072%; to `Cc1cc(N2CCCCCC2)n2nc(C)c(C)c2n1`, -8.895%; to `NC(=O)c1ccc(CNC2CCCSC2)cc1` (configuration not stated), -4.812%.
With `O=C(NCCCn1cccn1)N1CCCC1c1ccncc1` (configuration not stated) the figure was 20.68%; with `Cc1ccccc1CN(CCN(C)C)Cc1ccc(S(C)(=O)=O)cc1`, -5.606%; with `CCn1c(C2CCCN(Cc3ccc(OC)c(C)c3C)C2)nn(C)c1=O` (configuration not stated), 24.51%.
For `CCCc1noc(CNC2CCCN(Cc3noc(C4CC4)n3)C2)n1` (configuration not stated), the “Percent Effect” value worked out at 116.1%.
To `CC(C)(C)OC(=O)N1CCCN1C(=O)c1cccc2cc[nH]c12` belongs -15.66%; to `NC(=O)CCN(CC(=O)NCc1cccs1)c1ccc(F)cc1`, 110%; to `COCCC(C)NC(=O)Nc1ccc(N2CCOC2=O)c(OC)c1` (configuration not stated), -2.31%.
To `O=S(=O)(Nc1cnc(N2CCOCC2)nc1)c1ccc(C(F)(F)F)cc1` belongs -10.38%; to `COc1cc(C(C)=O)ccc1OCC(=O)N(CC(C)C#N)C1CC1` (configuration not stated), -5.755%.
Turning to `COc1ccc(S(=O)(=O)N2CCC(OCc3ccccn3)C2)cc1Br` (configuration not stated), the “Percent Effect” value is 4.781%.
With `CC(=O)N1CCC2(CC1)CN(C(=O)c1ccc3c(c1)OCO3)C2` the figure was -7.452%.

The values above are taken from ChEMBL document CHEMBL3988442, “University of Dundee, Small-Polar-MMV Screening Library” (2021).
